# Inconclusive results are not listed. Unmarked numbers belong to inactive results. Activity calls are given as the source filed them. Calls follow the shape of the dose curve; as a rule, active = well fitted curve in the direction sought with a large enough effect in the repeat runs; inconclusive = weak or mixed curves; inactive = no such curve, though single readings can be large; an effect the other way counts as inactive or inconclusive.
# Legend:
# [1] = molecular target: Cytochrome P450 2C19 (Homo sapiens) (UniProt P33261); assay: Cytochrome P450 Family 2 Subfamily C Member 19 (CYP2C19) small molecule antagonists: luciferase reporter qHTS assay (AID 1671197); also: nearly all actives have a fitted effect of over 65% in size; as to activity change, negative = inhibition: series mostly up to about 120 µM; % is scaled to controls: 0 for no effect and ±100 for the full control effect
# Cytochrome P450 2C19 (Homo sapiens), sequence (P33261 whole entry, looked up): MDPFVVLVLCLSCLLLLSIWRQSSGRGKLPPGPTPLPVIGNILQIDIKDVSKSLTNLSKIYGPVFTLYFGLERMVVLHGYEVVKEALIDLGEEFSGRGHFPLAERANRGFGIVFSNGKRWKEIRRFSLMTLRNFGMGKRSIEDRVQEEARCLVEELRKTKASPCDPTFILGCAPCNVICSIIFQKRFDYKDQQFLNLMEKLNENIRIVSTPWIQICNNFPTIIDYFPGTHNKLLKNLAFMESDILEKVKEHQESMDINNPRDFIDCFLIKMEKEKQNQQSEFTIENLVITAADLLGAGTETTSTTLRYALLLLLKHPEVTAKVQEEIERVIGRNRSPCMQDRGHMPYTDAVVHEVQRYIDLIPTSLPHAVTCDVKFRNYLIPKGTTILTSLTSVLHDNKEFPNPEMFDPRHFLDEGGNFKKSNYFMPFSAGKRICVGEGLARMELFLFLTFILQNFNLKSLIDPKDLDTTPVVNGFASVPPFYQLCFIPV
# How it was run: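 Relative luminescence units recorded 20 min after the detection reagent stopped a 1 h, 37C CYP2C19 reaction on proluciferin substrate, which was started by NADPH regeneration following 10 min room-temperature compound preincubation; ketoconazole positive control.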
# [2] = molecular target: Cytochrome P450 2C9 (Homo sapiens) (UniProt P11712); assay: Cytochrome P450 Family 2 Subfamily C Member 9 (CYP2C9) small molecule antagonists: luciferase reporter qHTS assay (AID 1671198); also: nearly all actives have a fitted effect of over 50% in size
# Cytochrome P450 2C9 (Homo sapiens), sequence (P11712 whole entry, looked up): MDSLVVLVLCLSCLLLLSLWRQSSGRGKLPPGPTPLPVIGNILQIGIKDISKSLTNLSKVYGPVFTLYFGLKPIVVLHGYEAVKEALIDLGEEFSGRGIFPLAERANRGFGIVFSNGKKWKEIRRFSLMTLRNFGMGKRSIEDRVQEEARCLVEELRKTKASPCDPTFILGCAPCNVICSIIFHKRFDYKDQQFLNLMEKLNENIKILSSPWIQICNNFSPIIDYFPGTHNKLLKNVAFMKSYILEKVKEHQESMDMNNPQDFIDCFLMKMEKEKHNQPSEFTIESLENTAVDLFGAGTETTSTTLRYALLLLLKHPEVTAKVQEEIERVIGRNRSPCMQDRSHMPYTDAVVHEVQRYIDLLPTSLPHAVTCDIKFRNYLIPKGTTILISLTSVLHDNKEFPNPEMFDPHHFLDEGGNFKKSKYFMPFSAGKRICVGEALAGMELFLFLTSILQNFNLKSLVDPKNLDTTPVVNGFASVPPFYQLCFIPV
# How it was run: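 Enzyme-substrate mix preincubated with compound 10 min at room temperature; reaction started with NADPH regeneration solution, 1 h 37C. Luminescent luciferin product read after 20 min detection reagent.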
# [3] = molecular target: Voltage-gated inwardly rectifying potassium channel KCNH2 (Homo sapiens) (UniProt Q12809); assay: Human Ether-a-go-go-Related Gene (hERG) channel small molecule antagonists: fluorescence cell-based qHTS assay (AID 1671200); also: nearly all actives have a fitted effect of over 50% in size;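 as to activity change, negative = inhibition: hERG-expressing U2OS cells given a thallium stimulus after FluxOR II dye loading; series mostly up to about 77 µM; % is scaled to controls: 0 for no effect and ±100 for the full control effect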
# Voltage-gated inwardly rectifying potassium channel KCNH2 (Homo sapiens), sequence (Q12809 whole entry, looked up): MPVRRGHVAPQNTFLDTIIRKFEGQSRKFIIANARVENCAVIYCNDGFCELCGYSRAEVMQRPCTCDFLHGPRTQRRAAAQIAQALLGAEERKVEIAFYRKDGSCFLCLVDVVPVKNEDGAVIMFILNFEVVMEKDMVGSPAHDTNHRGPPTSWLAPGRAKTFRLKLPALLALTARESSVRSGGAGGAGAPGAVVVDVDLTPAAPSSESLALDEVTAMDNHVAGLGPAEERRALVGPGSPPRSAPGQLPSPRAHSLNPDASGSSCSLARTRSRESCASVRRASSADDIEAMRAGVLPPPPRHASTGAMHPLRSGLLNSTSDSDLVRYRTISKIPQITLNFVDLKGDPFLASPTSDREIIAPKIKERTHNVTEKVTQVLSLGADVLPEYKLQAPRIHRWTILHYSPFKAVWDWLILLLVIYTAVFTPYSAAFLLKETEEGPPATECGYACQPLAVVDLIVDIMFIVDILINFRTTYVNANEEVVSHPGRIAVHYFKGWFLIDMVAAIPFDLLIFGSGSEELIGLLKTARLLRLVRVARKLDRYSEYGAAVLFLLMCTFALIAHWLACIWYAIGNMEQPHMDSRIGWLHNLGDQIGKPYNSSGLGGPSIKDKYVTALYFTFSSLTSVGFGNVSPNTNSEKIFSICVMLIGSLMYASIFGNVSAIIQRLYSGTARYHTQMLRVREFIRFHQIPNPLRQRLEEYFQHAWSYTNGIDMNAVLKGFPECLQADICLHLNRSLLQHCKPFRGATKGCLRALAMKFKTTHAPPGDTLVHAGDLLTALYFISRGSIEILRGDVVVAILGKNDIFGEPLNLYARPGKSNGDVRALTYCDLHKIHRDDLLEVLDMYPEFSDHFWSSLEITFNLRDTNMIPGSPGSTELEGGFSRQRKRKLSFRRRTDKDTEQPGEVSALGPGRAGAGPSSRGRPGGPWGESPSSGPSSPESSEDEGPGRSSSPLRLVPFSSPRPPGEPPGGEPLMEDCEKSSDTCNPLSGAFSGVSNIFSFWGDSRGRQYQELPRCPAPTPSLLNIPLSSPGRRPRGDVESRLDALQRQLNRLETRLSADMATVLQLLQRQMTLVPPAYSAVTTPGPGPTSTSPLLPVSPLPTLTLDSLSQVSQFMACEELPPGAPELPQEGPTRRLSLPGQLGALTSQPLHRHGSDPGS
# How it was run: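 Cell line hERG-U2OS; dye FluxOR II, 1 h RT dark; Tl+ stimulus; ex 480/em 540 nm, read each second for 2 min.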
# [4] = molecular target: Cytochrome P450 1A2 (Homo sapiens) (UniProt P05177); assay: Cytochrome P450 Family 1 Subfamily A Member 2 (CYP1A2) small molecule antagonists: luciferase reporter qHTS assay (AID 1671199); also: nearly all actives have a fitted effect of over 50% in size; as to activity change, negative = inhibition: series mostly up to about 120 µM; % is scaled to controls: 0 for no effect and ±100 for the full control effect
# Cytochrome P450 1A2 (Homo sapiens), sequence (P05177 whole entry, looked up): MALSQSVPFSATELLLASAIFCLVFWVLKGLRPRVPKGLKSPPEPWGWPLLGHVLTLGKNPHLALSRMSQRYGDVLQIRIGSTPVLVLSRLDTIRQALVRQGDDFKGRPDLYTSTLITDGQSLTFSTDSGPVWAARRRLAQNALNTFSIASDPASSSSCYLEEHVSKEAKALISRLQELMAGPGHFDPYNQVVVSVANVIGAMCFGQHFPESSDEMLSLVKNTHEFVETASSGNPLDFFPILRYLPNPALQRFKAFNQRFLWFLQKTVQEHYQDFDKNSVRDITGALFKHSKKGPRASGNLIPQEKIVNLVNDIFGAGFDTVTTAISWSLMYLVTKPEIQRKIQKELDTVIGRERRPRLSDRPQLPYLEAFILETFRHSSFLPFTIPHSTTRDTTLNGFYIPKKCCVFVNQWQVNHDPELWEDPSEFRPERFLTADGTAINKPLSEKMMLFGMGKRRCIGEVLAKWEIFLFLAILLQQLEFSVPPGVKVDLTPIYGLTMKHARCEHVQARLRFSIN
# How it was run: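 Quantitative high-throughput format using the P450-Glo CYP1A2 system. Reaction initiated by NADPH regeneration solution, 1 h at room temperature, then stopped with detection reagent; luminescence measured 20 min later.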
# [5] = molecular target: Cytochrome P450 3A4 (Homo sapiens) (UniProt P08684); assay: Cytochrome P450 Family 3 Subfamily A Member 4 (CYP3A4) small molecule antagonists: luciferase reporter qHTS assay (AID 1671201); also: nearly all actives have a fitted effect of over 50% in size; as to activity change, negative = inhibition: series mostly up to about 120 µM; % is scaled to controls: 0 for no effect and ±100 for the full control effect
# Cytochrome P450 3A4 (Homo sapiens), sequence (P08684 whole entry, looked up): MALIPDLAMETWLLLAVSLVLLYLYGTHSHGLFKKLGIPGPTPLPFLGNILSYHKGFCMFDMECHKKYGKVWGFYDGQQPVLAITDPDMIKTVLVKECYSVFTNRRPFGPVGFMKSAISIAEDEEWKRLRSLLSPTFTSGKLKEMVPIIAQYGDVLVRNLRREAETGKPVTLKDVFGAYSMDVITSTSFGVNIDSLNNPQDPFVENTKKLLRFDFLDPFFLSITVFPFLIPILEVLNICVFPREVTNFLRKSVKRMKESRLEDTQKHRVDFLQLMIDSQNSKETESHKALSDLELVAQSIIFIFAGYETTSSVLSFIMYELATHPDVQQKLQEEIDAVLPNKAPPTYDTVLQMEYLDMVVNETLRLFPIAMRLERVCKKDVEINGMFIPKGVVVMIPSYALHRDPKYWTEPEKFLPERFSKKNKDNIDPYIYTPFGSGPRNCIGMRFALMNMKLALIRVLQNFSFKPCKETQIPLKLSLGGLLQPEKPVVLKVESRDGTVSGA
# How it was run: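 Room-temperature assay throughout: 10 min compound–enzyme/substrate preincubation, 1 h reaction after NADPH regeneration solution, 20 min detection. Luciferin formed from proluciferin substrate is quantified by luminescence.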
# Potency is read from the fitted curve at half-maximal effect.
SMILES,Potency [1],Potency [2],Potency [3],Potency [4],Potency [5],"activity change, negative = inhibition [5]"
CCCN(CCC)C(=O)C(CCC(=O)OCCCN1CCN(CCOC(=O)Cc2c(C)n(C(=O)c3ccc(Cl)cc3)c3ccc(OC)cc23)CC1)NC(=O)c1ccccc1 (stereo unspecified),8.71 µM (active),4.9 µM (active),0.301 µM (active),,,
CCCCCCCCCCCCc1ccc(O)cc1,1.59 µM (active),6.33 µM (active),,22.4 µM (active),35.6 µM (active),
CC(=O)SC[C@@H](Cc1ccccc1)C(=O)NCC(=O)OCc1ccccc1,0.617 µM (active),3.47 µM (active),inactive,,,
CCC(Cl)C(Cl)C(Cl)CC(Cl)C(Cl)C(C)Cl (stereo unspecified),1.26 µM (active),7.96 µM (active),,35.6 µM (active),inactive,
C=CC(=O)OCCn1c(=O)n(CCOC(=O)C=C)c(=O)n(CCOC(=O)C=C)c1=O,2.83 µM (active),35.6 µM (active),,39.9 µM (active),0.2 µM (active),
CCCCCCCC/C=C\CCCCCCCCOCCO,46.3 µM (active),29.2 µM (active),,inactive,11.6 µM (active),
CN(C)c1ccc(SC#N)cc1,35.6 µM (active),17.8 µM (active),,5.64 µM (active),inactive,
Cc1cc2c(cc1C(F)(F)F)N(C(=O)Nc1ccc(Oc3cccnc3C)nc1)CC2,28.7 µM (active),,inactive,72.1 µM (active),20.3 µM (active),
[O-][n+]1ccccc1SSc1cccc[n+]1[O-],0.536 µM (active),,,2.81 µM (active),,7.02% [at 23.6 µM]
O=C(O)c1cc(O)c2c(c1)C(=O)c1cccc(O)c1C2=O,inactive,,,36.7 µM (active),inactive,
Cc1cc(=O)oc2cc(N(C)C)ccc12,79.6 µM (active),,inactive,6.33 µM (active),25.2 µM (active),
O=C(OCC1CO1)C1CCCCC1C(=O)OCC1CO1 (stereo unspecified),56.5 µM (active),,inactive,,,
OC1(c2ccc(Cl)c(C(F)(F)F)c2)CCN(CCCC(c2ccc(F)cc2)c2ccc(F)cc2)CC1,15.5 µM (active),,0.239 µM (active),,inactive,
O=C1CCCCCN1SSN1CCCCCC1=O,35.6 µM (active),,,,inactive,

# Source: PubChem BioAssay (Tox21)
